# Screening results from PubChem BioAssay.
# Six1-Eya2 inh: qHTS Assay for Inhibitors of the Six1/Eya2 Interaction; Homeobox protein SIX1 (Homo sapiens) + Protein phosphatase EYA2 (Homo sapiens), …; AlphaScreen GST-Six1/His-Eya2 binding, biochemical; stronger effect = lower value; activity change, % (no concentration beside the values); 360,000 compounds, 0.56% hits; AID 651725, 2012; in the data active means activity change below about -65%; inconclusive means mostly about -30% to -63%; further: on the % scale 0 is the no-effect control and ±100 the full control effect
#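 Six1/Eya2 binding was read as AlphaScreen signal after compounds were pinned into GST-Six1 plus His-tagged Eya2 (5X stock 250/500 nM) in pH 8.0 Tris/NaCl/TCEP buffer, beads added, then incubated 1 h, 37 C, dark.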
# HP1b binding inh: HTS for Inhibitors of HP1-beta Chromodomain Interactions with Methylated Histone Tails; Chromobox protein homolog 1 (Homo sapiens), P83916; Potency, µM (doses to about 114 µM), inactives show at the highest dose activity change, negative = inhibition, usual class: inhibitors; 390,000 compounds, 0.56% hits; AlphaScreen HP1-beta / biotin-H3K9me3 peptide binding; further: potency means the concentration at half of the fitted maximal effect; nearly all actives have a fitted effect of over 70% in size
# Target sequence (P83916 whole entry, looked up): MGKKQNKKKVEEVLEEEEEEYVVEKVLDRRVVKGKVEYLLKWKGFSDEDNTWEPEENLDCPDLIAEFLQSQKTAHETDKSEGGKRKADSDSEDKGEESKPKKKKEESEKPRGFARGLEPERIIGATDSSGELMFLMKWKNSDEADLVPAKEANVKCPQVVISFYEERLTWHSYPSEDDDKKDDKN
#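 HP1-beta protein (50 nM final) preincubated 30 min at room temperature with biotinylated H3(1-18)K9me3 peptide (50 nM) in PBS pH 7.4, 0.01% Tween-20, then compound added for 30 min. AlphaScreen streptavidin donor/nickel chelate acceptor beads (10 ug/mL final), 30 min dark, luminescence read.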
# JMJD2A Tudor: qHTS Assay for Inhibitors of JMJD2A-Tudor Domain. AlphaScreen JMJD2A-Tudor / H3K4me3 peptide binding. Potency, µM (top dose mostly 114 µM), inactives show top-dose activity change, negative = inhibition, usual class: inhibitors. 390,000 compounds, 4.4% hits. AID 504339, 2011; further: potency means the concentration at half of the fitted maximal effect; on the % scale 0 is the no-effect control and ±100 the full control effect; nearly all actives have a fitted effect of over 50% in size
# G9a inh: qHTS Assay for Inhibitors of Histone Lysine Methyltransferase G9a; G9a H3K9 monomethylation, AlphaScreen, 2 h; Potency, µM (top dose mostly 102 µM), for inactives: at the highest dose activity, negative = inhibition, most hits filed as inhibitors; Histone-lysine N-methyltransferase EHMT2 (Homo sapiens), Q96KQ7; 350,000 compounds, 8.8% hits; further: potency means the concentration at half of the fitted maximal effect; on the % scale 0 is the no-effect control and ±100 the full control effect; nearly all actives have a fitted effect of over 75% in size
# Target sequence (Q96KQ7 913-1193 limits assumed): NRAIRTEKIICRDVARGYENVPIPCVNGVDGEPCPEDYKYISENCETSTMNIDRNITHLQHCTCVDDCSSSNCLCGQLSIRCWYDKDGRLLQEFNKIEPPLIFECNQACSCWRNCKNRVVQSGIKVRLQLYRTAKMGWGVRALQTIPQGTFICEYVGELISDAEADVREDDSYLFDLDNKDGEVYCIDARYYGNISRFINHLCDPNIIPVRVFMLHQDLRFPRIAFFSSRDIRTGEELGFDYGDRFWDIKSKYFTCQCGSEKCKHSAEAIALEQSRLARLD
#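 AlphaScreen detection with an anti-monomethyl H3K9 antibody quantified product after a 2 h room-temperature reaction containing 500 nM biotinylated H3K9 peptide, 20 µM SAM and 20 nM enzyme, which had been preincubated 15 min with compound.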
# CtBP-E1A blk: qHTS Assay for Inhibitors of the CtBP/E1A Interaction | activity change, % (no concentration beside the values) | 340,000 compounds, 0.49% hits | CtBP / adenovirus E1A interaction (AlphaScreen) | AID 651724, 2012 | AlphaScreen GST-E1A/His-CtBP binding, 1536-well; stronger effect = lower value; in the data active means activity change below about -65%; inconclusive means mostly about -30% to -63%; further: on the % scale 0 is the no-effect control and ±100 the full control effect
#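 AlphaScreen with 125 nM GST-E1A and 125 nM His-CtBP (5X stocks) in Tris pH 8.0, 300 mM NaCl, BSA, Tween 20, TCEP. Compounds preincubated 2 h at 37 deg C, then glutathione donor/nickel acceptor beads added for 1 h at 37 deg C in dark.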
# BAZ2B block: qHTS Assay for Inhibitors of BAZ2B. Bromodomain adjacent to zinc finger domain protein 2B (Homo sapiens), Q9UIF8. AlphaScreen BAZ2B-H3K14Ac peptide displacement. Potency, µM (highest dose often 114 µM), for the others: at the highest dose activity change, negative = inhibition, hits mostly inhibitors. 360,000 compounds, 4.4% hits. AID 504333, 2011; further: potency means the concentration at half of the fitted maximal effect; on the % scale 0 is the no-effect control and ±100 the full control effect; nearly all actives have a fitted effect of over 60% in size
#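 In this displacement format the biotinylated H3(5-23) peptide acetylated at Lys14 serves as ligand at 50 nM, with BAZ2B at 50 nM in PBS pH 7.4 containing 0.01% Tween-20. Donor and acceptor beads are 10 ug/mL final.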
# Active calls of the source: *; ? = inconclusive; . = not tested or not shown; [ ] = dose if it differs, or a comment. Sampled rows, rich in hits. Any-hit rate of the full collection: about 10%. Unless noted, the call rests on the fitted dose curve; in most records, active means well fitted inhibition curve with a large enough effect; inconclusive means small, poorly fitted or top-dose-only effect; inactive means no such curve, though single readings can be large or run the other way.
SMILES,Six1-Eya2 inh,HP1b binding inh,JMJD2A Tudor,G9a inh,CtBP-E1A blk,BAZ2B block
O=C(CNC(=O)c1cc2c(n(-c3ccccc3)c1=O)CCCC2=O)c1ccccc1,5,20%,3%,.,-7,-6%
O=c1cc(-c2ccco2)nc(SCc2cccc(Cl)c2)[nH]1,-1,13%,9%,.,.,29%
COC(=O)Cc1[nH]n(-c2ccccc2)c(=O)c1C(C)=Nc1ccccc1,18,0%,-23%,50µM*,-18,-30%
CCc1cccc(C)c1NC(=O)C1CCN(S(=O)(=O)Cc2ccccc2)CC1,.,1%,-20%,-43%[59 µM],.,-13%
CC(=O)Nc1ccc(CN2C(=O)C(C)(C)ON=C2c2ccc(C(F)(F)F)cc2)cc1,7,.,.,.,7,.
COc1ccccc1NS(=O)(=O)c1ccc2nc(CCl)[nH]c2c1,10,17%,-19%,20µM*,-6,-29%
COc1ccc(CN2CCn3ncc(C(=O)Nc4ccccc4)c3C2=O)cc1,8,22%,-2%,-13%[59 µM],-1,-32%
O=C(CN1C(=O)S/C(=C\c2ccccn2)C1=O)Nc1ccccc1,5,29%,-5%,-2%[0.501 µM],8,-8%
CCCC(c1nnnn1CCOC)N1CCN(C(=O)c2ccco2)CC1 (stereo unspecified),2,11%,?,45µM*,2,?
Cc1ccc(C)c(S(=O)(=O)Nc2ccc(O)c3ccccc23)c1,-1,16µM*,50µM*,28µM*,.,50µM*
Cc1cccc(Nc2nnc(SCC(=O)Nc3ncc(C(F)(F)F)cc3Cl)s2)c1C,-4,18%,-10%,9%[59 µM],4,-36%
CCn1nc(C)c(/C=N/NC(=O)c2ccc3c(c2)c(C)c(C)n3Cc2ccccc2)c1C,-12,-16%,35µM*,?,0,?
CCOc1ccccc1CNC(=O)CN(c1ccc(C)cc1)S(=O)(=O)N(C)C,.,27%,3%,-4%[59 µM],.,4%
CC1(C)CC2CC(C)(CN2/C=C2/CCCCC2=O)C1 (stereo unspecified),10,11%,-7%,-1%[12.7 µM],-1,-8%
COC(=O)c1ccc(C2NC(=O)CCC2[N+](=O)[O-])cc1 (stereo unspecified),-7,6%,-6%,0%,-14,-2%
Cc1ccc(Cn2ccn(CC(=O)Nc3ccccc3C(F)(F)F)c(=O)c2=O)cc1,.,33%,-20%,-7%[59 µM],.,-27%
CCCCN1CC2([N+](=O)[O-])C=CC(=O)C([N+](=O)[O-])(C1)C2CC(=O)c1ccccc1 (stereo unspecified),-12,17%,-9%,45µM*,-12,-6%
COCCCNCCCOc1ccc(Cl)cc1C(C)(C)C,11,-27%,28µM*,?,3,1%
CCn1c(=O)n(CC)c2cc(N3CCCC3)c(NC(=O)c3cc(Cl)ccc3OC)cc21,-2,?,50µM*,40µM*,5,25µM*
Cc1ccc(-c2noc(C3CCCN(S(=O)(=O)c4ccc5ccccc5c4)C3)n2)o1 (stereo unspecified),-5,-1%,-28%,35µM*,5,-10%
OCCN1CCN(Cc2cc(Br)cc(Br)c2O)CC1,17,82%,-21%,?,27,?
O=C(CSc1ccc2ccccc2c1)NCCCN1CCCC1=O,1,47%,6%,?,.,-11%
Cc1cccc(NC(=S)NCc2ccccn2)c1,-12,33%,?,71µM*,-4,-29%
CCCCn1c(-c2cccnc2)n[nH]c1=S,3,18%,8.9µM*,25µM*,1,5%
COCCCNC(=O)C1CCN(c2ncnc3c2nc2n3CCCCC2)CC1,.,25%,-18%,0%[59 µM],.,3%
SMILES,Six1-Eya2 inh,HP1b binding inh,JMJD2A Tudor,G9a inh,CtBP-E1A blk,BAZ2B block
Cc1c(NC(=O)c2ccc(N3CCC(C)CC3)c([N+](=O)[O-])c2)cccc1-c1nc2ccccc2o1,.,-13%,-32%,?,.,?
CCc1ccccc1NC(=O)c1cc(-c2ccco2)on1,4,14%,-4%,40µM*,5,2%
COc1cc(CNCc2ccccc2)ccc1OCC(O)c1ccccc1 (stereo unspecified),-5,-8%,20µM*,11µM*,.,?
CCOc1ccccc1NC(=O)C(=O)N/N=C/c1cc(Br)ccc1O,-14,23%,?,14%,?,8.9µM*
Cc1cc(N2CCN(c3ccccc3)CC2)nc(NCc2ccccc2)n1,-4,-17%,-21%,?,-9,?
Cc1nn2c(C(F)(F)F)cc(-c3ccc(OC(C)C)cc3)nc2c1C#N,.,41%,13%,2%[59 µM],.,1%
N=C1/C(=C\c2ccc(SCc3ccccc3)o2)C(=O)N=C2SC=NN12,-16,24%,-31%,50µM*,.,-20%
CCc1ccc(NC(=O)CNC(=O)[C@@H]2Cc3ccccc3CN2)cc1,2,14%,-12%,79µM*,3,-23%
COc1ccc(CNC(=O)CCC(=O)Nc2cccnc2)cc1,2,42%,-3%,40µM*,-2,1%
CC(Oc1ccccc1)C(=O)Nc1nnc2n1CCS2 (stereo unspecified),.,-5%[57 µM],28µM*,1.6µM*,.,20µM*
COCCN(C(=O)COC(=O)CCc1c[nH]c2ccccc12)c1c(N)n(Cc2ccccc2)c(=O)[nH]c1=O,0,4%,-18%,-1%,-7,-6%
O=S1(=O)N=C(SCCO)c2ccccc21,11,35%,?,79µM*,8,?
Cc1cc(F)ccc1S(=O)(=O)Nc1ccc2c(c1)CCCN2C(=O)c1cccs1,.,11%,-17%,?,.,-27%
C/C(=N\Nc1cccc(Cl)c1)C1(C)N(O)C(C)(C)C(c2ccco2)=[N+]1[O-] (stereo unspecified),-1,28%,-27%,45µM*,.,-34%
COc1ccc(NC(=O)CN(C)C(=O)c2ccc(N3CCOCC3)c([N+](=O)[O-])c2)cc1,2,5%,-21%,20%,1,7%
Cc1ccc(C(=O)CC(C(=O)O)n2cccn2)cc1 (stereo unspecified),6,34%,-13%,50µM*,10,7%
